This is part of a sample that, as a whole, favours compounds with a hit. Of some 79,000 tested, about 15% had one in any assay. Values without a mark were called inactive. Activity calls are given as the source filed them. Rule as the data show it: active = growth inhibition above about 70%; inactive = the rest.
Columns and labels:
[1] = NCI Yeast Anticancer Drug Screen. Data for the rad50 strain (AID 155);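 also: 0% = growth of vehicle-only cultures of the same strain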; conditions: S. cerevisiae rad50 strain growth inhibition, stronger effect = higher value
Summary of the method: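 Genetically altered yeast (DNA repair pathway); compound treatment; growth inhibition vs vehicle ctrl.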

[2] = NCI Yeast Anticancer Drug Screen. Data for the mec2-1 strain (AID 157); conditions: S. cerevisiae mec2-1 strain, stronger effect = higher value
Summary of the method: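 Readout is yeast growth inhibition, normalised to vehicle-treated controls, in the mec2-1 strain exposed to compound.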

[3] = NCI Yeast Anticancer Drug Screen. Data for the sgs1 mgt1 strain (AID 161);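 also: 0% = growth of cultures given vehicle only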; conditions: S. cerevisiae sgs1 mgt1 strain, stronger effect = higher value
Summary of the method: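 This yeast growth screen uses a strain with defined DNA-repair lesions; compound-treated growth is compared with vehicle-treated growth.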

[4] = NCI Yeast Anticancer Drug Screen. Data for the cln2 rad14 strain (AID 165);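 also: 0% = growth equal to vehicle treated cultures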; conditions: S. cerevisiae cln2 rad14 strain, stronger effect = higher value
Summary of the method: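 Relative to vehicle controls, growth inhibition of compound-treated cln2 rad14 yeast was recorded.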

[5] = NCI Yeast Anticancer Drug Screen. Data for the bub3 strain (AID 167); conditions: S. cerevisiae bub3 mutant strain, stronger effect = higher value
Summary of the method: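 Yeast carrying a defined mutation is treated with each compound, and growth is compared with that of vehicle-exposed cells to give inhibition.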

[6] = NCI Yeast Anticancer Drug Screen. Data for the mlh1 rad18 strain (AID 175); conditions: S. cerevisiae mlh1 rad18 strain growth inhibition, stronger effect = higher value
Summary of the method: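 Test agents were incubated with a yeast strain of defined genotype (DNA damage repair defect). Inhibition of growth was derived by comparison with vehicle-exposed cultures.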

[7] = at 5.0 µM (retest, dose inferred, filed as 0.5)
[8] = at 50.0 µM (retest, dose inferred, filed as 5.0)

Row | SMILES | growth inhibition [1, 7] [%] | growth inhibition [1, 8] | growth inhibition ([1]; at 50.0 µM) | growth inhibition [2, 7] [%] | growth inhibition [2, 8] | growth inhibition ([2]; at 50.0 µM) | growth inhibition [3, 7] [%] | growth inhibition [3, 8] | growth inhibition ([3]; at 50.0 µM) | growth inhibition [4, 7] [%] | growth inhibition [4, 8] | growth inhibition ([4]; at 50.0 µM) | growth inhibition [5, 7] [%] | growth inhibition [5, 8] | growth inhibition ([5]; at 50.0 µM) | growth inhibition [6, 7] [%] | growth inhibition [6, 8] | growth inhibition ([6]; at 50.0 µM)
1 | O=C1OC(=O)C2C=CC=CC12 (stereo not given) | 2 | -5% | 50% | -1 | -9% | -8.45% | 2 | 4% | -7.9% | -1 | -6% | -74.8% | -3 | 2% | 6.15% | 14 | 2% | -12.2%
2 | O=C(O)c1c([N+](=O)[O-])cc(C(F)(F)F)cc1[N+](=O)[O-] | -20 | 6% | -1.7% | 0 | 13% | 4.3% | 1 | 11% | 14.9% | 9 | 43% | -29.6% | 1 | 10% | -3.55% | 43 | 9% | 29%
3 | COC(=O)/C(C#N)=C/c1cc(OC)c(O)cc1Br | 46 | 56% | 48.6% | 31 | 44% | 40% | 44 | 68% | 42.1% | 35 | 43% | 43.8% | 46 | 48% | 46.5% | 54 | 76% (active) | 31.1%
4 | Cc1ccc2c(c1)[n+]([O-])c(N)n[n+]2[O-] | 21 | 61% | 75.7% (active) | 1 | 35% | 48.4% | 17 | 43% | 57.1% | 11 | 47% | 40.2% | -7 | 36% | 43.1% | 20 | 64% | 50.6%
5 | CC(=O)c1ccc2c(c1)CC1(C2)Cc2ccccc2C1=O (stereo not given) | -5 | -16% | -2.15% | -1 | 0% | 1.15% | 11 | 24% | 7.8% | 2 | -13% | -10.6% | 25 | 84% (active) | 84.3% (active) | -4 | -9% | 10%
6 | CC(=O)OC1=CC(n2cc(F)c(=O)[nH]c2=O)OC(C)C1=O (stereo not given) | 23 | 58% | 69.7% | 13 | 85% (active) | 88.4% (active) | 24 | 64% | 86.5% (active) | 19 | 4% | 37.5% | 15 | -13% | 62.1% | 20 | 57% | 51.7%
7 | OCN(CO)c1ccc2c(c1)Cc1cc(F)ccc1-2 | 34 | 97% (active) | 92.8% (active) | -19 | 99% (active) | 86.2% (active) | 41 | 97% (active) | 51.2% | 1 | 97% (active) | 96.5% (active) | -5 | 97% (active) | 90.9% (active) | 59 | 98% (active) | 97.8% (active)
8 | NC(=O)NOCC1NC(=O)NC1=O (stereo not given) | -24 | -4% | -4.95% | -10 | -13% | -13.1% | -16 | -10% | -21.4% | 8 | -2% | -11.1% | -3 | -3% | -21.8% | 1 | 8% | -16.3%
9 | CC(C)COC(=O)c1ccc(N=Cc2ccc(C=Nc3ccc(C(=O)OCC(C)C)cc3)cc2)cc1 | 25 | 25% | 31.6% | 16 | 16% | -34.1% | 14 | 14% | -10.2% | 7 | 7% | 1.75% | 9 | 9% | -20.8% | -1 | -1% | -12.3%
10 | CCc1cccc(C(C)(C)C)c1NC(=S)N/C=C(\C#N)C(=O)c1ccc2ccccc2c1 | -5 | 34% | 67.4% | -26 | 25% | 35.5% | -8 | 22% | 70.7% (active) | -18 | 8% | 29.3% | -17 | 18% | 63.9% | -6 | 38% | 65.2%
